Data taken from PubChem BioAssay AID1347428 (National Center for Advancing Translational Sciences (NCATS), 2020).
The campaign covered roughly 91,000 compounds. About 290 (0.32%) were called active. About 7% were inconclusive and are not listed. The call rests on the fitted dose curve; in most records, active means well fitted inhibition curve with a large enough effect; inconclusive means small, poorly fitted or top-dose-only effect; inactive means no such curve, though single readings can be large or run the other way. The sample as a whole holds a higher share of actives than the screen did.

These compounds were tested against Single-stranded DNA cytosine deaminase (Homo sapiens) (UniProt Q9GZX7) (assay: Primary qHTS assay for inhibitors of Activation Induced Cytidine Deaminase (AID): AID signal). Conditions: AID deamination FRET fluorescence, UDG-coupled, 4 h; series mostly up to 115 µM; activity change, negative = inhibition: at the top concentration.
Further: nearly all actives have a fitted effect of over 25% in size.
On the % scale 0 is the no-effect control and ±100 the full control effect; potency means the concentration at half of the fitted maximal effect.

Single-stranded DNA cytosine deaminase (Homo sapiens), sequence (Q9GZX7 whole entry, looked up): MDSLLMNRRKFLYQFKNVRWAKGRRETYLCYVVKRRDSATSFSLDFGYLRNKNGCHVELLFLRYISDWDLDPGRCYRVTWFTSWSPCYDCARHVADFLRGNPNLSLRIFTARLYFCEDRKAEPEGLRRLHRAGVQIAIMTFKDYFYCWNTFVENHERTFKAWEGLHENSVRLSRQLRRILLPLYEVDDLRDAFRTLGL

Structure (SMILES)	activity change, negative = inhibition	Potency
O=C(NC1CC1)c1cc(-c2ccc(Cl)cc2)nc2ccccc12	-3.94% (inactive)	
COC(=O)Cc1c(C)c2ccc(OCc3cccc(Cl)c3)cc2oc1=O	-4.26% (inactive)	
CCOc1ccc(NC(=O)Cn2cc(C(=O)c3ccc(C)cc3)c(=O)c3cc4c(cc32)OCCO4)cc1	2.34% (inactive)	
CC(C)(C)OC(=O)N1CCC(c2c(C(=O)N3CCN(c4cccc(Cl)c4)CC3)cnn2-c2cccc(Cl)c2)CC1	-19.6% (inactive)	
O=C(O)c1ccc(I)c(Br)c1	-4.24% (inactive)	
O=C(NCCc1ccccc1)c1[nH]c2ccccc2c1Cl	4.63% (inactive)	
CC(=O)c1c(C)[nH]c(C(=O)C(C)SCc2ccc(Cl)cc2)c1C (stereo not drawn)	-4.65% (inactive)	
O=C1CCCc2nccc(-c3ccc(Cl)cc3)c21	-2.16% (inactive)	
O=C(COc1ccccc1)NCc1ccc2c(c1)CCN2C(=O)c1ccc(F)cc1		22.4 µM (active)
Cn1nc(C(F)(F)F)c(Cl)c1C(=O)NC1CCCC1	0.508% (inactive)	
COc1ccccc1CN1CCC(CNC(=O)c2cnn(-c3ccccc3Cl)c2C2CCN(C(=O)OC(C)(C)C)CC2)CC1		44.7 µM (active)
CCNCc1ccccc1C(F)(F)F	-1.7% (inactive)	
Cc1n[nH]c(=O)c2c(NC(=O)CSc3nnc(C4CC4)n3Cc3ccccc3)oc(C)c12	11.5% (inactive)	
O=C(NC/C(=N/NC(=O)c1cccnc1)c1ccccc1)c1ccccc1	-6.31% (inactive)	
CCN(C(=O)C1CCN(c2nc3ccccc3o2)CC1)c1ccc(F)c(F)c1	-14% (inactive)	
COc1ccc(NC(=O)Cc2ccc3c(c2)OCCO3)cn1	4.51% (inactive)	
Cc1ccc(-c2cc3ccccc3n2C)cc1	39.1% (inactive)	
CCCCCCCCc1cnc(-c2ccc(O)cc2)nc1	2.8% (inactive)	
C[N+](C)(CCCCCC[N+](C)(C)CCCN1C(=O)c2cccc3cccc(c23)C1=O)CCCN1C(=O)c2cccc3cccc(c23)C1=O		4.47 µM (active)
O=C1c2ccccc2C(=Cc2ccc(Cl)cc2)c2ccccc21	-10.6% (inactive)	
COc1cc(C(=O)Nc2ccc(C(=O)O)cc2)c2ccccc2n1	-14.4% (inactive)	
c1ccc2cc(OCCSc3ccc4ccccc4n3)ccc2c1	-1.21% (inactive)	
CC(C)c1ccc2c(c1)c(SC(C)(C)C)c(CC(C)(C)C(=O)O)n2Cc1ccc(Cl)cc1		79.4 µM (active)
Cc1ccc(OCCSc2nnc(COc3ccccc3Cl)n2C)cc1	-23.4% (inactive)	
Cc1nn(CC(=O)N(CC2CCOC2)C2CC2)c(=O)c2ccccc12 (stereo not drawn)	1.88% (inactive)	
COc1ccc(-c2nnc(SCCOc3ccc(Cl)cc3Cl)n2C(C)C)cc1	-26.6% (inactive)	

Structure (SMILES)	activity change, negative = inhibition	Potency
COC(=O)C(C)(NC(=O)CCC(=O)c1ccccc1)c1ccccc1 (stereo not drawn)	-8.13% (inactive)	
O=C(Nc1ccc2nc(N3CCCC3)sc2c1)c1ccc(F)cc1	2.27% (inactive)	
Cc1sc(NC(=O)Cc2ccccc2)c(C#N)c1C	8.65% (inactive)	
CC(C)c1ccc(NC(=O)CSc2nc3ncc(Cl)cc3[nH]2)cc1	-2.2% (inactive)	
O=C(c1cnn(-c2ccc(F)cc2)c1-n1cccc1)N1CCN(c2ccc(F)cc2)CC1	-15% (inactive)	
Cc1ccc2[nH]c(=S)nc(-c3ccccc3)c2c1	-5.12% (inactive)	
O=Cc1cccc(Br)c1O	-2.6% (inactive)	
Cc1ccc2c(c1)-c1cccc3cccc(c13)C2=O	-3.02% (inactive)	
CCn1c(CNC(=O)C23CC4CC(CC(C4)C2)C3)nnc1SCC(=O)Nc1ccc(OC)cc1	-13.2% (inactive)	
O=C(/C=C/c1cccs1)N1CC=C(c2ccccc2)CC1	-1.83% (inactive)	
COc1ccc(S(=O)(=O)N2CCc3c(c(-c4nnc(SC)n4C)nn3C)C2)cc1	-13.2% (inactive)	
COc1cccc(N=C2NN=C(c3ccc4c(c3)CC(C)N4S(C)(=O)=O)CS2)c1 (stereo not drawn)	21.3% (inactive)	
CCCn1c2ccccc2c2cnn(CC(=O)NCCCOC(C)C)c(=O)c21	7.63% (inactive)	
Cc1cccc(NC(=O)CSc2nnc(CNC(=O)c3cccc(C)c3)n2-c2ccccc2)c1	-8.63% (inactive)	
CC(C)CCNC(=S)Nc1cccc(C(F)(F)F)c1	-14% (inactive)	
Cc1ccc(NC(=O)Cn2c(=O)c3c(ncn3CC(C)C)n(CC(C)C)c2=O)cc1F	-19.2% (inactive)	
O=[N+]([O-])c1ccc2nc(Cl)ccc2c1	20% (inactive)	
Cc1cc(-c2ccccc2)c(-c2nc3ccccc3s2)[nH]1	67.1% (inactive)	
Cc1cc(C(=O)OCc2cccc(C#N)c2)c(C)o1	2% (inactive)	
O=C1SCCC1NC(=O)C(Sc1ccccc1)c1ccccc1 (stereo not drawn)	-6.8% (inactive)	
COc1cc(/C=C2/NC(=O)NC2=O)cc(I)c1OCC(=O)O	9.59% (inactive)	
CCCCNc1oc(/C=C/c2ccc(OCC)cc2)nc1C#N	-4.06% (inactive)	
Cc1ccccc1NC(=O)c1cc2c(=O)n3cccc(C)c3nc2n1Cc1ccccc1	-5.68% (inactive)	
COC(=O)COc1cccc(C(=O)Nc2ccc(-c3nc4ccccc4o3)cc2)c1	2.24% (inactive)	
O=[N+]([O-])/C=C/c1ccc(-c2ccccc2)o1	-1.14% (inactive)	
C(=C\c1ccccc1)/CNC1CC1	-7.64% (inactive)	

Structure (SMILES)	activity change, negative = inhibition	Potency
Cc1cc(C(C)(C)C)cc(C)c1CS(=O)Cc1ccc(F)cc1 (stereo not drawn)	-27.6% (inactive)	
COCCNc1nc(-c2ccccc2)c2cc(Br)ccc2n1	-17.5% (inactive)	
CCc1ccc(CCC(=O)NC)cc1	-3.77% (inactive)	
O=C(CSc1nc2c(c(=O)n1CCc1ccccc1)SCC2)Nc1cccc2ccccc12	-4.61% (inactive)	
COc1ccc(-c2csc(N)c2C#N)cc1	28.9% (inactive)	
Cc1cc(O)c2c(C)c(CC(=O)Nc3nc4ccccc4[nH]3)c(=O)oc2c1	1.17% (inactive)	
O=C(O)c1ccc(-c2ccccc2)cc1C(=O)O	4.53% (inactive)	
COc1ccc(CC(=O)N2CC(=O)Nc3ccc(Br)cc3C2c2ccc(F)cc2)cc1OC (stereo not drawn)	-20.9% (inactive)	
COC(=O)c1ccc(NC(=O)c2noc3c2COc2ccc(C)cc2-3)cc1	1.38% (inactive)	
CCOc1ccc(C(=O)Nc2ccc3nc4c(c(Nc5ccccc5OC)c3c2)CCCC4)cc1	-3.06% (inactive)	
COc1cc(OC)cc(-c2nc3nc(C)c(CCC(=O)Nc4ccccc4)c(C)n3n2)c1	-12.3% (inactive)	
Cc1c(F)cccc1NC(=O)C12CC3CC(CC(C3)C1)C2	-16.2% (inactive)	
N#CCCc1c(O)ccc2ccccc12	-3.83% (inactive)	
COC(=O)Cc1c(C)c2ccc(OCc3ccc(F)cc3)cc2oc1=O	-9.33% (inactive)	
Cc1ccc(NC(=O)CCc2nc3cc(Cl)ccc3n(CC(C)C)c2=O)cc1	1.54% (inactive)	
N#C/C(=C/c1cccc([N+](=O)[O-])c1)c1ccc(C(F)(F)F)cn1	-16.6% (inactive)	
Cc1cccc(C(=O)OC2CCCN(C)C2)c1 (stereo not drawn)	1.04% (inactive)	
COc1ccc(NC(=O)Cn2cc(C(=O)c3ccncc3)c(=O)c3cc(C)ccc32)cc1Cl	20.6% (inactive)	
O=C(COC(=O)CC12CC3CC(CC(C3)C1)C2)Nc1ccc([N+](=O)[O-])cc1C(F)(F)F	-2.15% (inactive)	
O=C(CSc1ccc2c(c1)OCCO2)Nc1ccc2c(c1)OCCO2	-9.11% (inactive)	
Cc1c(Cl)cccc1NC(=O)C1CCCN(C(=O)c2cnn(-c3ccccc3)c2-n2cccc2)C1 (stereo not drawn)		22.4 µM (active)
COc1ccccc1CN1CCC(CNC(=O)c2cnn(-c3cccc(Cl)c3)c2C2CCN(C(=O)OC(C)(C)C)CC2)CC1		44.7 µM (active)
CC(=O)N1CCC(NC(=O)c2cc(C)nc3cc(F)ccc23)CC1	9.52% (inactive)	
COc1ccc(-c2cc(COC(=O)Cc3cccc(F)c3)on2)cc1	3.81% (inactive)	
Nc1nnnn1Cc1nnc(SCc2ccc(F)cc2)n1-c1ccccc1	-7.07% (inactive)	
Cc1nnc(SCC(=O)NCc2ccccc2Cl)c2nn(-c3ccccc3)c(C)c12	18.6% (inactive)	

Structure (SMILES)	activity change, negative = inhibition	Potency
CCn1c(SCC(=O)c2ccc(Cl)cc2Cl)nnc1-c1cnccn1	-7.85% (inactive)	
Cc1ccc2[nH]c(=O)c(-c3noc(CCCC(=O)NC4CCCCC4)n3)cc2c1	11% (inactive)	
Cc1cc(C(=O)O)c(C)n1CC(F)(F)F	3.52% (inactive)	
Cc1ccc(CNC(=O)c2scnc2C)cn1	-0.773% (inactive)	
C=CCNCc1ccc(CC)cc1	-3.27% (inactive)	
CCOc1ccccc1C(=O)NCc1ccc2c(c1)CCN2C(=O)c1ccc(F)cc1	-1.92% (inactive)	
Cc1ccccc1/C=C1\CCc2ccccc2C1=O	-12.2% (inactive)	
CCCCCOC(=O)CSc1nc2c(c(=O)[nH]c(=O)n2C)n1CCC	-11.6% (inactive)	
CN(Cc1c(F)cccc1Cl)C(=O)c1ccc(NS(C)(=O)=O)cc1	-4.28% (inactive)	
Cc1ccc(-n2c(=O)c3sccc3n(CC(=O)N3CCCCC3C)c2=O)cc1C (stereo not drawn)	-1.29% (inactive)	
Cc1ccc(C)c(C(C)NC(=S)NCc2ccc(Cl)cc2)c1 (stereo not drawn)	-11.9% (inactive)	
COc1cc(C(=O)Oc2ccc(C(C)=O)cc2)ccc1C	11.9% (inactive)	
CCn1c(C)cc(/C=C(\C#N)c2ccc(Br)cc2)c1C	-17% (inactive)	
COc1ccc(CNC(=O)/C=C/c2ccc(C)cc2)cc1	-7.12% (inactive)	
N#Cc1ncn(CCC(=O)Nc2ccc(F)c(F)c2)n1		14.1 µM (active)
COc1cc(F)ccc1NC(=O)Cc1nn(C)c(=O)c2ccccc12	-4.44% (inactive)	
COc1ccc(Cn2cc(C(=O)c3ccc(C)cc3)c(=O)c3cc(OC)c(OC)cc32)cc1		44.7 µM (active)
CCCCc1c(C)nc2c(Cl)cccc2c1Cl	-2.47% (inactive)	
O=C(Nc1c(N2CCCC2)c2ccccc2oc1=O)c1ccc(Br)o1	4.68% (inactive)	
Cc1cc(NC(=O)c2ccc(F)cc2F)n(CCC#N)n1	2.66% (inactive)	
CCN(CC)C(=S)SC(C(N)=O)c1ccccc1 (stereo not drawn)	-2.39% (inactive)	
Cc1nn(CCC(=O)Nc2c(Cl)cccc2Cl)c(=O)c(C#N)c1C	14.8% (inactive)	
Cc1nc2nc(SCC(=O)N(Cc3ccccc3)C(C)C)nn2c(C)c1Cc1ccccc1Cl		22.4 µM (active)
Cc1cccc(C)c1-n1ncc(C(=O)NCCCN2CCCCC2)c1C1CCN(C(=O)OC(C)(C)C)CC1	-19.3% (inactive)	
CCCCn1nc(C(=O)Nc2cccc(C(=O)NC3CC3)c2)c2ccccc2c1=O	0.862% (inactive)	
